According to PubChem BioAssay AID602141 (Sanford-Burnham Center for Chemical Genomics, 2011):
Among all 360,000 compounds or so, about 1,300 (0.36%) were called active.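 How the source made its calls: active means corrected activity change at or below -50% at 5 µM; inactive means the rest.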 The list comes from a sample in which actives are over-represented; it also holds similar structures and randomly drawn compounds.

test: KKLEB cell viability reduction – uHTS, fluorescence assay plates, cytotoxicity control for CF NF-kB inhibitor project, primary screen (AID 602141); details: KKLEB CF airway cells viability, ATPlite luminescence, overnight; at 5 µM; active compounds read low; cells stimulated with P. aeruginosa culture filtrate

Row | SMILES | activity change (cytotoxicity)
1 | COC(=O)c1cc(NC(=O)c2nn(C)c(=O)c3ccccc23)cc(C(=O)OC)c1 | -11.1% (inactive)
2 | CCCn1nnc2sc3c(c2c1=O)CCC(C)C3 (stereo not given) | -55.8% (active)
3 | C=CCNC(=S)NNC(=O)COc1c(Cl)cc(Cl)cc1Cl | -16.4% (inactive)
4 | CCN1CCN(C(=O)CN(C)S(=O)(=O)c2ccc(OC)cc2)CC1 | 3.4% (inactive)
5 | O=C(O)CSCC(=O)Nc1ccc(C(F)(F)F)cc1 | -4% (inactive)
6 | O=C(Nc1cc(S(=O)(=O)N2CCCCC2)ccc1Cl)C1COc2ccccc2O1 (stereo not given) | -14% (inactive)
7 | CCCSc1nsc(N)n1 | -4.9% (inactive)
8 | CCOc1ccc(NC(=O)COC(=O)C2CCC(=O)N2)c([N+](=O)[O-])c1 (stereo not given) | -7.5% (inactive)
9 | O=C(NCCN1C(=O)S/C(=C\c2cccnc2)C1=O)c1ccc(S(=O)(=O)N2CCCC2)cc1 | -6.2% (inactive)
10 | O=C(Nc1nnc(-c2ccc(F)cc2)s1)c1c(F)cccc1Cl | 7.4% (inactive)
11 | O=C(NNC(=O)c1ccc(-n2cncn2)c([N+](=O)[O-])c1)c1ccccc1 | 9.1% (inactive)
12 | O=C(c1ccc2c(c1)OCO2)N1CCNc2ccccc2C1 | 4.7% (inactive)
13 | COCCN(C(=S)Nc1ccccc1OC)C1CCN(C(C)C)CC1 | -3.5% (inactive)
14 | O=c1c2ccccc2ncn1CCCCOc1ccccc1F | 5.1% (inactive)
15 | O=C(Nc1nc(-c2ccncc2)cs1)C1COc2ccccc2O1 (stereo not given) | -70.7% (active)
16 | COC(=O)c1ccc(C(=O)Nc2cc(Cl)ccc2Cl)cc1NC(=O)c1ccccc1C | -62.7% (active)
17 | Cc1ccc(CC(=O)Nc2ccc(OC(F)F)c(Cl)c2)cc1C | 5.1% (inactive)
18 | O=C(Nc1cccc2ccccc12)c1onc2c1CCCC2 | 5.7% (inactive)
19 | O=C(Nc1cccc(C(=O)NC2CC2)c1)c1ccc(F)c(S(=O)(=O)N2CCOCC2)c1 | -2.3% (inactive)
20 | NC(c1csc(NC(=O)Nc2cccc(C(F)(F)F)c2)n1)C1CCCCC1 (stereo not given) | -57.8% (active)
21 | CCOc1ccc(S(=O)(=O)NCc2ccc3c(c2)OCO3)cc1C | -0.2% (inactive)
22 | COc1cc(NC(=O)c2ccccc2NS(=O)(=O)c2ccc(Cl)s2)cc(OC)c1 | -57.2% (active)
23 | Cc1csc(NC(=O)CSc2ccc(-c3ccc(F)cc3)nn2)n1 | 8.5% (inactive)
24 | COc1cccc(OC)c1C(=O)Nc1ccc(Cc2ccncc2)cc1 | -3.9% (inactive)
25 | N#CCCN(C(=O)Nc1ccc(Cl)c(Cl)c1)C1CCCCC1 | 11.3% (inactive)
26 | O=C(Nc1ccncc1)c1c(F)cccc1F | -51.3% (active)
27 | Cc1cccc(C)c1NC1=NC(=S)N(c2ccc(N(C)C)cc2)C1(C)C | -3.7% (inactive)

Row | SMILES | activity change (cytotoxicity)
28 | CCNC(=O)C1(C)CCCN(C(=O)c2ccc3ccccc3n2)C1 (stereo not given) | -5.1% (inactive)
29 | Cc1ccc(S(=O)(=O)N2CCCCC2)cc1NC(=O)CCNC(=O)c1ccccc1Cl | 1.6% (inactive)
30 | Cc1ccc2nc(-c3ccco3)c(Cc3cccc(Cl)c3)n2c1 | 6.4% (inactive)
31 | Cc1ccc(-c2cn3cc(C)ccc3n2)cc1 | -61.7% (active)
32 | CC(=O)NC(c1cccc(F)c1)c1nc(-c2cccc(F)c2)cs1 (stereo not given) | -3.6% (inactive)
33 | Cc1ccc(S(=O)(=O)N(C)C)cc1NC(=O)CN1c2cccc3cccc(c23)S1(=O)=O | -28.1% (inactive)
34 | N#CC(=C1SC=CS1)c1nc(-c2ccccc2)cs1 | 9.6% (inactive)
35 | CSc1cccc(NC(=O)CN2C(=O)COc3ccc(S(=O)(=O)N4CCOCC4)cc32)c1 | 6.5% (inactive)
36 | COc1cc(SC)ccc1C(=O)Nc1nc(C)cs1 | -88.8% (active)
37 | O=C(NCCCN1CCCCC1)C1CC(=O)N(CCc2ccccc2)C1 (stereo not given) | -3.7% (inactive)
38 | O=C(CC(O)(C(F)(F)F)C(F)(F)F)Nc1ccc(Cl)c(Cl)c1 | -59% (active)
39 | Cc1cc(C)cc(NC(=O)N(C)Cc2ccccc2)c1 | 1.9% (inactive)
40 | Cc1cc(NC(=O)CSc2nc(C(C)C)nc3sc4c(c23)CCC(C)C4)no1 (stereo not given) | -1.3% (inactive)
41 | C/C(=N\NC(=O)c1cc2c(s1)CCC(C)C2)c1cccnc1 (stereo not given) | 8.5% (inactive)
42 | CN(c1ccc2nc3ccccc3c(=O)n2n1)C1CCCCC1 | -54.1% (active)
43 | CCCNC(=O)c1c(Cl)cnn1-c1ccc(C)cc1 | 8.9% (inactive)
44 | Cc1c(CCO)c(=O)[nH]n1C(=O)c1c(F)cccc1F | 1.8% (inactive)
45 | COc1ccc(CCNC(=O)CN(c2ccccc2)S(C)(=O)=O)cc1OC | 8.4% (inactive)
46 | COc1ccc(NC(=O)Cn2c(-c3ccc(OC)cc3)cn(-c3ccc(C)cc3)c2=O)cc1 | 12.5% (inactive)
47 | CCOc1ccc(NC(=O)CN(C)C(=O)Cn2c(=O)cnc3ccccc32)cc1OCC | 3.8% (inactive)
48 | CC(=O)Nc1ccc(NC(=O)CC2CCCC2)cc1 | 6.6% (inactive)
49 | Cc1ccc2nc(-c3ccc(Br)cc3)cn2c1 | -30% (inactive)
50 | Cc1cccc(C(=O)O)c1[N+](=O)[O-] | 14% (inactive)
51 | CSc1nnc(NC(=O)c2nc(S(=O)(=O)Cc3ccc(C)cc3)ncc2Cl)s1 | -74.7% (active)
52 | CCOC(=O)c1c(C)[nH]c2c1-c1ccccc1C(=O)C2=O | -91.6% (active)
53 | COc1ccc(NC(=O)/C(Cl)=C(/Cl)S(=O)Cc2ccc(C)cc2)cn1 (stereo not given) | -105% (active)
54 | COc1ccc(-c2c(C#Cc3ccsc3)c3cc(-c4ccc(CN5CCOCC5)cc4)ccc3n2C)cc1 | -4.5% (inactive)

Row | SMILES | activity change (cytotoxicity)
55 | COc1ccc(C(N)c2csc(NC(=O)Nc3cccc(C(F)(F)F)c3)n2)cc1 (stereo not given) | -18.3% (inactive)
56 | COc1cccc(NC(=S)N(Cc2ccc(C)cc2)Cc2ccccn2)c1 | 2.6% (inactive)
57 | Cn1c(-c2ccco2)nc2cc3ccccc3cc21 | -57.4% (active)
58 | CC1=CCC2C(=O)N(c3cccc(C(=O)NC(C)c4ccccc4)c3)C(=O)C2C1 (stereo not given) | -1.1% (inactive)
59 | CCCCC(c1nnnn1CS(=O)(=O)c1ccc(C)cc1)N1CCC(C(N)=O)CC1 (stereo not given) | -15% (inactive)
60 | CC(=O)NCCn1c(SCC(=O)Nc2ccc(C)cc2)nc2ccccc2c1=O | 4.4% (inactive)
61 | O=C(Nc1ccccc1Cl)c1ccccc1S(=O)(=O)c1ccccc1[N+](=O)[O-] | 4.2% (inactive)
62 | S=C(NN=Cc1ccccn1)Nc1ccccn1 | -63.5% (active)
63 | Cc1csc(NC(=O)CSc2nc(=O)cc(N)n2-c2ccc(F)cc2)n1 | -0.9% (inactive)
64 | CC(CN1CCCCC1)OC(=O)c1ccccc1Cl (stereo not given) | 0.5% (inactive)
65 | CCOc1ccccc1NS(=O)(=O)c1cc2c3c(c1)C(C)C(=O)N3CCC2 (stereo not given) | 7.2% (inactive)
66 | COc1ccc(NC(=O)COC(=O)C2COc3ccccc3O2)cc1 (stereo not given) | 12.9% (inactive)
67 | Cn1c(SCC(=O)Nc2ccc(Br)cc2F)nnc1-c1ccco1 | -9.6% (inactive)
68 | O=C(Nc1cccc2ccccc12)c1[nH]c(-c2ccccc2)c2c1C(=O)N(C1CC1)C2=O | -52.9% (active)
69 | COc1ccc(C(=O)Nc2ccccc2C(=O)N/N=C/c2ccc(O)c(OC)c2)cc1 | -87.3% (active)
70 | Cc1cc2c(C)nc(N/N=C/c3ccccc3)nc2o1 | 16.3% (inactive)
71 | O=C(O)c1cccnc1Sc1ncnc2sc3c(c12)CCC3 | 15.9% (inactive)
72 | O=C(Nc1nnc(Cc2ccc(Cl)cc2)s1)c1cccnc1 | -6% (inactive)
73 | Cc1ccccc1OCC(=O)Nc1nc(C)c(C(=O)N(C)C)s1 | 2.2% (inactive)
74 | O=C(CNC(=O)c1cc(S(=O)(=O)N2CCOCC2)ccc1N1CCCC1)Nc1ccc(F)c(F)c1 | 8% (inactive)
75 | O=C1CCCN1C(=O)COc1ccc([N+](=O)[O-])cc1 | -6.8% (inactive)
76 | CC(C)Nc1nc(NCCOc2ccccc2Cl)c2sccc2n1 | -5.6% (inactive)
77 | O=C(CCl)N(Cc1cccc([N+](=O)[O-])c1)c1cccc(Cl)c1 | -96.2% (active)
78 | CCCCn1c(N)c(N(CC(C)C)C(=O)CN(C)S(=O)(=O)c2ccc(F)cc2)c(=O)[nH]c1=O | 1.7% (inactive)
79 | CC(C)c1ccc(/C=C2\NC(=O)NC2=O)cc1 | 11.8% (inactive)
80 | O=C(Nc1nnc(SCc2ccccc2Cl)s1)c1cccc([N+](=O)[O-])c1 | -35.3% (inactive)
